Measurements taken from PubChem BioAssay (NCATS).
Records with an inconclusive call do not appear. Calls of active or inactive are those of the source. Calls come from the whole dose curve; as a rule, active = well fitted cell-killing curve with a large enough effect; inconclusive = small, poorly fitted or top-dose-only effect, or effect the other way; inactive = no such curve, though single readings can be large or run the other way.
Potency is the fitted concentration of half-maximal effect.

Assay: Quantitative High-Throughput drug screen in 47 multiple myeloma cell lines against the NCATS MIPE library collection: XG1_PLB cell viability assay (AID 1919866); note: nearly all actives have a fitted effect of over 35% in size
Conditions: CellTiter-Glo ATP, 48 h; series mostly up to 45.8 µM; viability: at the top concentration
Source text: PI: Beverly A. Mock Ph.D.
Laboratory of Cancer Biology and Genetics,
Center for Cancer Research, National Cancer Institute,
National Institute of Health, Bethesda, Maryland
Drug resistance and disease progression are common in multiple myeloma (MM) patients, underscoring the need for new therapeutic combinations. […] We hypothesized that effective combinations would reduce MYC expression and enhance p16 activity. […] These preclinical data identify potentially useful drug combinations for evaluation in drug-resistant MM and reveal potential mechanisms of combined drug sensitivity.
Described herein is the primary MIPE qHTS used to cherrypick compounds. Validated compounds were then further tested for potential synergistic activiy.
[1] Peat TJ, Gaikwad SM, Dubois W, Gyabaah-Kessie N, Zhang S, Gorjifard S, Phyo Z, Andres M, Hughitt VK, Simpson RM, Miller MA, Girvin AT, Taylor A, Williams D, D'Antonio N, Zhang Y, Rajagopalan A, Flietner E, Wilson K, Zhang X, Shinn P, Klumpp-Thomas C, McKnight C, Itkin Z, Chen L, Kazandijian D, Zhang J, Michalowski AM, Simmons JK, Keats J, Thomas CJ, Mock BA. Drug combinations identified by high-throughput screening promote cell cycle transition and upregulate Smad pathways in myeloma. Cancer Lett. 2023 Aug 1;568:216284. doi: 10.1016/j.canlet.2023.216284. Epub 2023 Jun 24. PMID: 37356470; PMCID: PMC10408729.
SEQUENCE No. (e.g., 1, 2, 3, etc.); […] (e.g., Cells, Incubation, Reagent, etc.); VALUE and DESCRIPTION.
1; Cells; 5 uL; white, solid bottom 1536-well Greiner assay plate.
2; Compounds; 23 nL; Kalypsis pin tool (Wako USA) equipped with a 1536-well pin head to transfer to the assay plates.
3; Incubation; 48 hours; 37C incubation.
4; Reagent;5uL; CellTiter Glo (Promega).
5; Detector; 425V; Luminescence; Viewlux PerkinElmer.
NOTES (numbers refer to Sequence numbers above)
1. The cell-based screening methods employed in this study were like those previously published. Briefly, the corresponding myeloma cell lines were screened in 1,536-well plates with 500 cells, 5-uL per well for inhibition of cell viability (assessed by measuring ATP levels with CellTiterGlo).
2. NCATS MIPE 4.0 library of approved and investigational drugs were added using the Kalypsis pin tool. Wells treated with DMSO only for 100% viability and media only for 0% viability were used as controls.
3. The assay plates were covered and incubated for 48 hours in a 37C, 5% CO2 incubator with controlled humidity.
4. After 48 hours, CellTilter-GloTM luminescent substrate mix (Promega) reagent was added to the assay plate and plates we incubated for 5 min at room temperature.
5. Signal was measured as median relative luminescence units on a ViewLux (PerkinElmer) multiplate reader.
[1] Heske CM, Davis MI, Baumgart JT, Wilson K, Gormally MV, Chen L, Zhang X, Ceribelli M, Duveau DY, Guha R, Ferrer M, Arnaldez FI, Ji J, Tran HL, Zhang Y, Mendoza A, Helman LJ, Thomas CJ. Matrix Screen Identifies Synergistic Combination of PARP Inhibitors and Nicotinamide Phosphoribosyltransferase (NAMPT) Inhibitors in Ewing Sarcoma. Clin Cancer Res. 2017 Dec 1;23(23):7301-7311. doi: 10.1158/1078-0432.CCR-17-1121. Epub 2017 Sep 12. PMID: 28899971; PMCID: PMC6636827.
For `O=c1[nH]nc(OCCCc2ccc(Cl)cc2)c(NCc2cccnc2)c1Br`, the Potency was 9.35 µM (active). For `Cc1cccc2c1CC[C@H](CN1CCC(c3c(Cl)cccc3Cl)CC1)C[C@@H]2O`, the Potency was 20.9 µM (active). With `C[C@@]1(C(=O)Nc2ccc(F)nc2)CCCN1c1nc(Nc2cc(C3CC3)[nH]n2)c2cccn2n1` the Potency was 0.0743 µM (active). With `CCNC(=O)Nc1ccc(Oc2ncnc(N)c2C=NOC)cc1Cl` the Potency was 2.96 µM (active). With `CNC(=O)c1c(-c2ccc(F)cc2)oc2cc(N(CCO)S(C)(=O)=O)c(C3CC3)cc12` the Potency was 20.9 µM (active). With `COC(=O)Nc1ccc(-c2nc(N3CCOCC3)c3cnn(C4CCN(C(=O)OC)CC4)c3n2)cc1` the Potency was 0.296 µM (active). In the case of `O=C(O)C1=CO[C@@H](O[C@@H]2O[C@H](CO)[C@H](O)[C@H](O)[C@H]2O)[C@@H]2C(CO)=CC[C@H]12`, the “viability” value is reported as 121% (inactive). For `O=C(c1ccc(F)c(F)c1Nc1ccc(I)cc1F)N1CC(O)([C@H]2CCCCN2)C1`, the Potency was 16.6 µM (active). For `CC(=O)N1CCN(c2ccc(OCc3nn(C)c(C)c3-c3cccc4c(CCCOc5cc(C)c(Cl)c(C)c5)c(C(=O)O)n(Cc5cccnc5)c34)cc2)CC1`, the Potency was 5.9 µM (active). For `CCN1CCC(n2cc(CNc3cc(Cl)c4ncc(C#N)c(Nc5ccc(F)c(Cl)c5)c4c3)nn2)CC1`, the Potency was 23.5 µM (active). For `C[C@@H](N)c1ccc(C(=O)Nc2ccnc3[nH]ccc23)cc1`, the Potency was 20.9 µM (active). For `NC(=O)c1ccc(N(C(N)=O)c2c(F)cccc2F)nc1-c1ccc(F)cc1F`, the Potency was 2.96 µM (active). With `COc1cc(Nc2nc3ccccc3nc2NS(=O)(=O)c2ccc(NC(=O)c3ccc(C)c(OC)c3)cc2)cc(OC)c1` the Potency was 13.2 µM (active). With `CC(C)CN(C[C@@H](O)[C@H](Cc1ccccc1)NC(=O)O[C@H]1CO[C@H]2OCC[C@H]21)S(=O)(=O)c1ccc(N)cc1` the Potency was 16.6 µM (active). In the case of `O=C1CCCC(=O)C1C(=O)c1ccc(C(F)(F)F)cc1[N+](=O)[O-]`, the “viability” value is reported as 93.3% (inactive). In the case of `CC1(C)OC2CC3C4CC(F)C5=CC(=O)C=CC5(C)C4C(O)CC3(C)[C@]2(C(=O)CO)O1` (stereo not given in full), the “viability” value is reported as 107% (inactive). For `COc1cc2c(cc1OC)[C@@H]1Cc3ccc(OC)c(OC)c3CN1CC2`, the “viability” value was 89.7% (inactive). For `CCCCCCCCCCCCCCCC(=O)O[C@H]1[C@@H](O)[C@@H](O)[C@@H]([C@H](NC(=O)[C@@H]2C[C@@H](CCC)CN2C)[C@H](C)Cl)O[C@@H]1SC`, the “viability” value was 109% (inactive). For `CN1CCN(c2cccc(Nc3nc4c(-c5ccc(S(C)(=O)=O)cc5)cccn4n3)c2)CC1`, the Potency was 0.372 µM (active). With `C=CC(=O)Nc1cccc(Sc2nc(Nc3ccc(N4CCN(C)CC4)cc3)ncc2Cl)c1` the Potency was 1.05 µM (active). With `CC(C)(C)c1nc(-c2cccc(NS(=O)(=O)c3c(F)cccc3F)c2F)c(-c2ccnc(N)n2)s1` the Potency was 10.5 µM (active). For `CCCCCOC(=O)Nc1nc(=O)n([C@@H]2O[C@H](C)[C@@H](O)C2O)cc1F` (stereo not given in full), the Potency was 18.7 µM (active). For `Cc1cnc(CNC(=O)c2c(=O)c3ccc(N4CCCN(C)CC4)nc3n3c2sc2ccccc23)cn1`, the “viability” value was 91.8% [at 23.2 µM] (inactive). For `O=S(=O)(O)c1ccc2cc(N=Nc3cc(S(=O)(=O)O)c4cccnc4c3O)ccc2c1`, the Potency was 5.9 µM (active). In the case of `CCOc1ccccc1N=Nc1c(C)[nH]n(-c2nc(-c3ccccc3)cs2)c1=O`, the Potency is reported as 1.05 µM (active). With `Cc1[nH]c(C=C2C(=O)Nc3ccc(S(=O)(=O)N(C)c4cccc(Cl)c4)cc32)c(C)c1C(=O)N1CCN(C)CC1` the Potency was 11.8 µM (active). With `CC(=O)OCC(=O)[C@@]12OC(C)(C)O[C@H]1C[C@H]1[C@@H]3C[C@H](F)C4=CC(=O)C=C[C@]4(C)[C@@]3(F)[C@@H](O)C[C@@]12C` the “viability” value was 129% (inactive). For `C[C@@H]1CCO[C@H]2Cn3cc(C(=O)NCc4ccc(F)cc4F)c(=O)c(O)c3C(=O)N12`, the Potency was 26.4 µM (active). With `CCC(=O)NCC[C@@H]1CCc2ccc3c(c21)CCO3` the “viability” value was 105% (inactive). With `N#CC1(c2cccc(C(=O)Nc3cc(Oc4ccc5nc(NC(=O)C6CC6)sc5n4)ccc3F)c2Cl)CC1` the Potency was 2.35 µM (active). In the case of `CCOC(=O)[C@H]1O[C@H]1C(=O)N[C@@H](CC(C)C)C(=O)NCCC(C)C`, the “viability” value is reported as 102% (inactive). With `CC(C)(F)C[C@H](N[C@@H](c1ccc(-c2ccc(S(C)(=O)=O)cc2)cc1)C(F)(F)F)C(=O)NC1(C#N)CC1` the “viability” value was 102% (inactive). In the case of `COc1nc(C)cnc1NS(=O)(=O)c1cccnc1-c1ccc(-c2nnco2)cc1`, the “viability” value is reported as 119% (inactive). For `COC(=O)[C@H](c1ccccc1Cl)N1CCc2sccc2C1`, the “viability” value was 98.7% (inactive). For `COc1ccc(C=CC(=O)Nc2ccccc2C(=O)O)cc1OC`, the Potency was 6.62 µM (active). With `COc1ccc(-c2nc3ccc(C4=NNC(=O)CC4C)cc3[nH]2)cc1` (stereo not given) the “viability” value was 110% (inactive). For `Cc1cc2c(cc1C1(c3ccc(C(=O)O)cn3)CC1)C(C)(C)CCC2(C)C`, the “viability” value was 119% (inactive). With `O=C(C=Cc1ccc(O)cc1)c1ccc(O)cc1O` the Potency was 16.6 µM (active). In the case of `N[C@@H](CC(=O)N1CCn2c(nnc2C(F)(F)F)C1)Cc1cc(F)c(F)cc1F`, the “viability” value is reported as 130% (inactive). For `Nc1[nH]nc2nnc(-c3c(-c4ccccc4)nn4ccccc34)cc12`, the Potency was 6.62 µM (active).
